In PubChem BioAssay (NCATS):
Inconclusive results are not listed. A call without a number means that no potency is given here. Active and inactive are the calls of the source. Unless noted, calls follow the shape of the dose curve; as a rule, active = well fitted curve in the direction sought with a large enough effect; inconclusive = small, poorly fitted or top-dose-only effect, or another doubt; inactive = no such curve, though single readings can be large; an effect the other way counts as inactive or inconclusive.

Columns and labels:
[1] = biological target: Cytochrome P450 3A4 (Homo sapiens) (UniProt P08684); assay: qHTS Assay for Inhibitors and Substrates of Cytochrome P450 3A4 (AID 884); also: nearly all actives have a fitted effect of over 50% in size
Chain of Cytochrome P450 3A4 (Homo sapiens) (P08684 whole entry, looked up): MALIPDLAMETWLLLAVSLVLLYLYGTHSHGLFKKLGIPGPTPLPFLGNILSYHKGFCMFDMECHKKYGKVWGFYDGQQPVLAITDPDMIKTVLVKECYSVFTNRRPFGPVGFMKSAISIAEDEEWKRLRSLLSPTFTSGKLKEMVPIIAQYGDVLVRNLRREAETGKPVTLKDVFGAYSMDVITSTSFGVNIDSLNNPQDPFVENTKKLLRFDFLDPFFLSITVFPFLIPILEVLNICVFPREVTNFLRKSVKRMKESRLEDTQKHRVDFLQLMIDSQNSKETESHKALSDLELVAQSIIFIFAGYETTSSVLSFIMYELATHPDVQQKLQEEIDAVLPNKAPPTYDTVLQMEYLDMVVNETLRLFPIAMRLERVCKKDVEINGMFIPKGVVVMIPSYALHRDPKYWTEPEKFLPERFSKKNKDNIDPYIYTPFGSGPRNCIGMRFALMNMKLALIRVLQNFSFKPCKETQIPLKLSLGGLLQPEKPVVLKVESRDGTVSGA
In short: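 Luminescent readout of luciferin produced by CYP3A4 (20 nM) dealkylation of Luciferin-PPXE, 25 uM (its KM). NADPH-driven reaction ran 60 min at RT after 10 min compound preincubation; data scaled to 57 uM ketoconazole as 100% inhibition.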

[2] = Confirmation and Secondary Assay for Modulators of Hemoglobin Beta Chain Splicing at IVS2 654 locus (AID 910);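 also: HeLa cells stably carrying EGFP split by mutant beta-globin IVS2-654 intron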
In short: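 HeLa cells stably expressing EGFP interrupted by β-globin IVS2-654 intron, seeded overnight in Opti-MEM/2% FCS, then treated 2 days at 37 °C. Restored splicing read as total peak GFP intensity per well by laser scanning cytometry (488 nm excitation, 500–520 nm emission); 500 nM antisense PNA as control.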

[3] = Confirmation and Secondary Assay for Modulators of Hemoglobin Beta Chain Splicing at IVS2 705 locus (AID 930);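 also: HeLa cells stably expressing the EGFP-705 splicing reporter; GFP fluorescence per well restored by corrected splicing of the IVS2-705 intron in EGFP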
In short: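 Fluorescence gain (488 nm laser, 500-520 nm PMT) reflects restored correct splicing of a mutant IVS2-705 intron inside EGFP in stably transfected HeLa cells after 2-day compound treatment.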

[4] = qHTS Assay for Lipid Storage Modulators (AID 1519; calls by dose curve); details: Drosophila S3 cells, BODIPY lipid droplet/cell ratio, laser cytometry, cells loaded with oleic acid; for activity change, negative = inhibition: at 57.5 µM (top of the series)
In short: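 Cells seeded at 5,000 per well were treated with compounds over a concentration series and loaded with oleic acid (400 uM, as added). Lipid droplet fluorescence (488 nm excitation, 500-530 nm channel) was read by laser-scanning cytometry and normalized to 20 uM Triacsin C.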

[5] = biological target: Ubiquitin carboxyl-terminal hydrolase 1 (Homo sapiens) (UniProt O94782); assay: Inhibitors of USP1/UAF1: Pilot qHTS (AID 504865);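 also: rhodamine fluorescence freed from ubiquitin-rhodamine substrate followed over time; top concentration of the series differs between compounds; nearly all actives have a fitted effect of over 35% in size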
Chain of Ubiquitin carboxyl-terminal hydrolase 1 (Homo sapiens) (O94782 whole entry, looked up): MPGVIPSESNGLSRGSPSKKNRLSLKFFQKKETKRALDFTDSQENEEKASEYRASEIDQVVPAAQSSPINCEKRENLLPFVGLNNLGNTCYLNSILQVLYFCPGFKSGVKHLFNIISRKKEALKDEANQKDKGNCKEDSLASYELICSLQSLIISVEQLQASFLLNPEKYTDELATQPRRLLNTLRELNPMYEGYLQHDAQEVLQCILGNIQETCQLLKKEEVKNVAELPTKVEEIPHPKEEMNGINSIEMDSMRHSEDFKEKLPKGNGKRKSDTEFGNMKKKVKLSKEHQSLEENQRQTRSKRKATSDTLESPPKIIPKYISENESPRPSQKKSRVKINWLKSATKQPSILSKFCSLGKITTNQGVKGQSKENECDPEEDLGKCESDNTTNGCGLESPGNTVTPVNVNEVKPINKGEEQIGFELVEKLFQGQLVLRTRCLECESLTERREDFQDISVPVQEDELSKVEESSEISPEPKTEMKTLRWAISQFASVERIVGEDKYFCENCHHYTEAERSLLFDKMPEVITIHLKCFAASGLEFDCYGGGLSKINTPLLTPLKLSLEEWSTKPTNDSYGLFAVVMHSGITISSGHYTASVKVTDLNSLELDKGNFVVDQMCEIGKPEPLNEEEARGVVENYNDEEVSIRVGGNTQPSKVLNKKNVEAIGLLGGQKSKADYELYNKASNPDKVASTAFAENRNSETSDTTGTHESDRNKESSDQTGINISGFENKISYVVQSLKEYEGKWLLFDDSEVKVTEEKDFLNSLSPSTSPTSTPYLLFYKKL
In short: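 Enzyme-free wells gave the negative control, while test wells held 1nM USP1/UAF1 preincubated with compound for 15 min at room temperature. Ub-Rho at 150nM final started the reaction, and fluorescence at 480/540 nm was recorded kinetically.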

[6] = measured here: cell count channel max response
[7] = measured here: lipid channel max response

Row | Compound | Potency [1] | Potency [2] | Potency [3] | activity change, negative = inhibition [4] | max response [4, 6] [%] | max response [4, 7] [%] | Potency [5]
1 | CC(C)CCCC(C)C1CCC2C3CC(=O)[C@H]4CC(O)CC[C@]4(C)C3CC[C@@]12C (stereo not given in full) | inactive | inactive | inactive | -8.35% (inactive) | -5.43 | -14 | inactive
2 | NCC1CCCCC1CC(=O)O (stereo not given) | inactive | inactive | inactive | 5.88% (inactive) | 16.7 | 26.7 | inactive
3 | O=C(NCO)c1cccnc1 | inactive | inactive | inactive | 5.95% (inactive) | 14.8 | 25.7 | inactive
4 | CC1C(=O)CCC2[C@]1(C)CCC1[C@]2(C)CC[C@@]2(C)C3CC(C)(C)CC[C@]3(C)CC[C@@]12C (stereo not given in full) | inactive | inactive | inactive | 2.51% (inactive) | 9.14 | 14.3 | inactive
5 | C[C@@H]1OC(OC2C(OC3CC[C@@]4(C)C5CC=C6C7CC(C)(C)CC[C@@]7(C(=O)O)CCC6(C)C5(C)CCC4[C@]3(C)CO)OCC(O)C2O)C(O)C(O)C1O (stereo not given in full) | inactive | inactive | inactive | 3.66% (inactive) | 9.24 | 14.3 | inactive
6 | NCC1O[C@@H](OC2C(N)C[C@H](N)[C@@H](O[C@H]3OC(CO)C(O)C(N)C3O)C2O)C(N)C(O)C1O (stereo not given in full) | inactive | inactive | inactive | 2.92% (inactive) | 11.9 | 7.99 | inactive
7 | CC(=O)N[C@H](Cc1c[nH]c2ccccc12)C(N)=O | inactive | inactive | inactive | 4.6% (inactive) | 3.77 | 4.03 | inactive
8 | NCC1OC(OC2C(N)CC(N)[C@@H](O)[C@@H]2OC2O[C@H](CO)[C@@H](O[C@@H]3OC(CN)C(O)C(O)C3N)C2O)C(N)C(O)C1O (stereo not given in full) | inactive | inactive | inactive | 9.63% (inactive) | 15.6 | 30 | inactive
9 | COc1ccccc1/C=C\C(=O)O | inactive | inactive | inactive | -2.1% (inactive) | 4.2 | 4.2 | inactive
10 | CN(C)C1C(=O)C(C(N)=O)=C(O)[C@@]2(O)C(=O)C3=C(O)c4c(O)ccc(Cl)c4C(O)[C@H]3C[C@@H]12 (stereo not given in full) | inactive | inactive | inactive | 5.54% (inactive) | 25.6 | 35.5 | inactive
11 | CC(=O)NC1C(O)C[C@@](O)(C(=O)O)OC1[C@@H](O)C(O)CO (stereo not given in full) | inactive | inactive | inactive | 3.62% (inactive) | 13.3 | 18.3 | inactive
12 | CCCCCC(CC(=O)O)C(=O)O (stereo not given) | inactive | inactive | inactive | 12.5% (inactive) | 21.4 | 35.2 | inactive
13 | COc1ccc(-c2cc(=O)c3c(O)cc(O[C@@H]4OC(COC5OC(C)C(O)C(O)[C@@H]5O)C(O)C(O)C4O)cc3o2)cc1 (stereo not given in full) | inactive | inactive | inactive | 5.1% (inactive) | -4.97 | 1.77 | inactive
14 | CC1CCC(C(C)(C)O)CC2=C1CCC2C (stereo not given) | inactive | inactive | inactive | 7.53% (inactive) | 9.89 | 15.9 | inactive
15 | CC1(C)OC2C(CO)OC(n3cnc4c(=O)[nH]c(N)nc43)C2O1 (stereo not given) | inactive | inactive | inactive | 4.01% (inactive) | 24 | 28 | inactive
16 | C/C1=C/CC(C)(C)/C=C/C/C(C)=C/CC1 | inactive | inactive | inactive | 0.556% (inactive) | 16.1 | 16.9 | inactive
17 | CC1=C(/C=C/C(C)=C/C=C/C(C)=C/C=C/C=C(C)/C=C/C=C(C)/C=C/C2=C(C)C(=O)C(O)CC2(C)C)C(C)(C)CC(O)C1=O (stereo not given) | inactive | inactive | inactive | 2.55% (inactive) | 25.7 | 27.4 | inactive
18 | CC(=O)NC(CCC(=O)O)C(=O)O (stereo not given) | inactive | inactive | inactive | 11.4% (inactive) | 14.5 | 27.6 | inactive
19 | CC1CCC(C(C)C)[C@H](OC(=O)c2ccccc2)C1 (stereo not given in full) | inactive | inactive | inactive | 5.46% (inactive) | 10.9 | 15.1 | inactive
20 | NC(CSCSCC(N)C(=O)O)C(=O)O (stereo not given) | inactive | inactive | inactive | 1.54% (inactive) | 7.28 | 12.4 | inactive
21 | CS(=O)(=O)CCCCN=C=S | inactive | inactive | inactive | -15.3% (inactive) | -1.15 | -18 | inactive
22 | CCCCCC1C(=O)CCC1CC(=O)O (stereo not given) | inactive | inactive | inactive | 5.46% (inactive) | 21.6 | 28.3 | inactive
23 | CC(=O)Oc1cc(-c2coc3cc(OC(C)=O)c(OC(C)=O)c(OC(C)=O)c3c2=O)cc(OC(C)=O)c1OC(C)=O | inactive | inactive | inactive | 13.7% (inactive) | 12.1 | 28.6 | inactive
24 | C[C@@H]1/C(=N/O)CC2C[C@@H]1C2(C)C | inactive | inactive | inactive | 2.67% (inactive) | 9.02 | 13.7 | inactive
25 | NC(=O)c1ccc[n+]([C@@H]2OC(COP(=O)([O-])OP(=O)(O)OCC3OC(n4cnc5c(N)ncnc54)C(OP(=O)(O)O)C3O)C(O)C2O)c1 (stereo not given in full) | inactive | inactive | inactive | 5.09% (inactive) | 9.14 | 18.1 | inactive

Row | Compound | Potency [1] | Potency [2] | Potency [3] | activity change, negative = inhibition [4] | max response [4, 6] [%] | max response [4, 7] [%] | Potency [5]
26 | COC1=CC(C)C2CC3OC(=O)CC4C(C)=C(OC)C(=O)C([C@]2(C)C1=O)[C@]34C (stereo not given in full) | inactive | inactive | inactive | 1.13% (inactive) | 5.55 | 6.48 | inactive
27 | CC1CCC2(OC1)OC1CC3C4CC[C@@H]5CC(O)CC[C@@]5(C)C4CC(=O)[C@]3(C)C1C2C (stereo not given in full) | inactive | inactive | inactive | 9.56% (inactive) | 0.354 | 13.1 | inactive
28 | O=C(O)C1CC(C2CCCCN2)CN2CCCCC12 (stereo not given) | inactive | inactive | inactive | 2.57% (inactive) | -1.28 | 1.78 | inactive
29 | CCC(C)C(NC)C(=O)O (stereo not given) | inactive | inactive | inactive | 5.09% (inactive) | 17.4 | 24.1 | inactive
30 | COc1ccc2c(C)cc(=O)oc2c1 | inactive | inactive | inactive | 8.28% (inactive) | 31.7 | 42.1 | inactive
31 | O=C(O)c1ccc2c(c1)OCO2 | inactive | inactive | inactive | 6.55% (inactive) | 14.4 | 22.7 | inactive
32 | O=c1cc(-c2ccccc2)oc2cc(O)c(O)cc12 | inactive | inactive | inactive | -1.09% (inactive) | -7.11 | -6.23 | inactive
33 | Nc1nc2c(c(=O)[nH]1)N(C=O)C(CNc1ccc(C(=O)NC(CCC(=O)O)C(=O)O)cc1)CN2 (stereo not given) | inactive | inactive | inactive | 6.17% (inactive) | 17.6 | 27.2 | inactive
34 | O=c1[nH]c(=O)c2nc(Br)n(C3OC(CO)C(O)C3O)c2[nH]1 (stereo not given) | inactive | inactive | inactive | 6.72% (inactive) | 5.7 | 13 | inactive
35 | CCC(/C=C/C(C)C1CCC2C3CCC4=CC(=O)CC[C@@]4(C)C3CC[C@@]12C)C(C)C (stereo not given in full) | inactive | inactive | inactive | 4.65% (inactive) | 11.9 | 16.6 | inactive
36 | NC(=O)NCC(N)C(=O)O (stereo not given) | inactive | inactive | inactive | 2.49% (inactive) | 3.72 | 6.05 | inactive
37 | Nc1nc2c(nc(Br)n2C2CC(O)C(CO)O2)c(=O)[nH]1 (stereo not given) | inactive | inactive | inactive | 3.88% (inactive) | 4.93 | 9.77 | inactive
38 | CC(=O)/C(=C\c1ccccc1)CC(=O)O | inactive | inactive | inactive | 9.42% (inactive) | 12.7 | 23.6 | inactive
39 | O=C(/C=C/C(=O)Oc1ccccc1C(=O)O)Oc1ccccc1C(=O)O | inactive | inactive | inactive | 7.98% (inactive) | 4.07 | 13.2 | inactive
40 | C=C1CCC(C2CC(=O)OC2=O)C(=O)CCC2C1CC2(C)C (stereo not given) | inactive | inactive | inactive | 4.44% (inactive) | 19.1 | 26.1 | inactive
41 | COC1[C@H](OC(N)=O)C(O)[C@H](Oc2ccc3c(O)c(NC(=O)c4ccc(O)c(CC=C(C)C)c4)c(=O)oc3c2C)OC1(C)C (stereo not given in full) | inactive | inactive | inactive | 8.38% (inactive) | 13.2 | 25.2 | inactive
42 | COc1cc(O)ccc1C(C)=O | inactive | inactive | inactive | 7.68% (inactive) | 24.4 | 34.1 | inactive
43 | COc1ccc(-c2oc3c(CC=C(C)C)c(O[C@H]4OC(CO)C(O)C(O)C4O)cc(O)c3c(=O)c2O[C@@H]2OC(C)C(O)C(O)C2O)cc1 (stereo not given in full) | inactive | inactive | inactive | 3.91% (inactive) | 22 | 29.5 | inactive
44 | Nc1nc2nc(Cl)[nH]c2c(=O)[nH]1 | inactive | inactive | inactive | 6.34% (inactive) | 6.47 | 14.5 | inactive
45 | CC1(C)OC2C(CO)OC(n3cnc4c(=O)[nH]cnc43)C2O1 (stereo not given) | inactive | inactive | inactive | 1.95% (inactive) | 3.64 | 5.67 | inactive
46 | CCC(C(=O)O)c1ccccc1 (stereo not given) | inactive | inactive | inactive | 0.321% (inactive) | 8.63 | 10.3 | inactive
47 | CCCCC(=O)Oc1ccccc1C(=O)O | inactive | inactive | inactive | -0.236% (inactive) | 5.62 | 5.3 | inactive
48 | COc1cc(NS(C)(=O)=O)ccc1Cc1c2ccccc2nc2ccccc12 | inactive | inactive | inactive | 4.8% (inactive) | 13 | 21.3 | inactive
49 | CC(=O)/C=C\C1[C@]2(C)CCCC(C)(C)C2CC[C@@]1(C)O (stereo not given in full) | inactive | inactive | inactive | 3.07% (inactive) | -10.9 | -8.32 | inactive
50 | Nc1ncnc2c1nc(Br)n2C1CC(O)C(CO)O1 (stereo not given) | inactive | inactive | inactive | 2.34% (inactive) | 9.06 | 11.8 | inactive
